This note sets out measurements from PubChem BioAssay AID504850 (National Center for Advancing Translational Sciences (NCATS), 2011).

In all, about 2,300 compounds went through this assay and about 1,200 (52%) were called active. About 34% were inconclusive and are not listed. So high a share suggests a set chosen from earlier hits. The list shows a part of the results. A number with no mark means an inactive call. Calls come from the whole dose curve; as a rule, active = well fitted inhibition curve with a large enough effect; inconclusive = small, poorly fitted or top-dose-only effect, or effect the other way; inactive = no such curve, though single readings can be large or run the other way.
% is set by controls: 0 for no effect and ±100 for the full control effect; potency is the fitted concentration of half-maximal effect.

The nature of this assay: Confirmation screen for delayed death inhibitors of the malarial parasite plastid, 48 hour incubation. Note: nearly all actives have a fitted effect of over 65% in size. The conditions noted are these: P. falciparum-infected erythrocytes, luciferase growth; series mostly up to 28.7 µM; activity change, negative = inhibition: at the top concentration. The procedure, abridged: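 Single-generation (48 h, 37 C) exposure of integrated firefly luciferase-reporter P. falciparum in red cells, 0.1% parasitemia at 2% hematocrit, Albumax-supplemented RPMI. Falling luciferase signal marks parasite growth inhibition.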
In the case of `CC(C)c1cc(NC(=O)CCl)on1`, the Potency was 10 µM (active).
On to `COc1ccc(OC)c(NC(=O)c2ccccc2N(C)S(=O)(=O)c2ccc(C)cc2)c1`, for which the Potency is 14.1 µM (active).
Same read-out and setting: then `CCOC(=O)c1ccc(N2N=C(C)/C(=C/C=C/c3ccco3)C2=O)cc1`, with 6.31 µM (active); and `O=C(NCc1ccccn1)Nc1cc(Cl)ccc1Cl`, with 5.01 µM (active).
Take `Cc1ccc2c(c1)cc(C(=O)NCc1ccccc1)n2C`: the “activity change, negative = inhibition” value was -7.89%.
In the case of `CC(C)(C)c1cc(NC(=O)CCl)n(-c2ccccc2)n1`, the Potency is 12.6 µM (active).
The same measure, in the same setting: then `COc1cc(/C=C/C(=O)Nc2cccnc2)cc(OC)c1OC`, with 14.1 µM (active).
Turning to `CCC1CCC(C(=O)NC(CCSC)C(=O)NCCN(CC(C)C)CC(C)C)CC1` (stereo not given), the Potency is 12.6 µM (active).
On the same count and under the same terms, the same measure for `CCCC(=O)N1CCN(c2ccc(NC(=O)c3ccc([N+](=O)[O-])o3)cc2Cl)CC1`: 11.2 µM (active).
Still for that read-out and setting: the same measure for `CC[C@@H](C(=O)[C@@H](C)[C@@H](O)[C@H](C)CCc1ccc(C)c(O)c1C(=O)O)[C@H]1O[C@](CC)([C@H]2CC[C@](O)(CC)[C@H](C)O2)C[C@@H]1C`: 0.708 µM (active).
Still for that read-out and setting: the same measure for `O=C(N/N=C/c1ccccn1)c1cc([N+](=O)[O-])cc([N+](=O)[O-])c1`: 10 µM (active); for `Cc1cc(C)cc(NC(=O)c2ccc(CN3CCc4ccccc4C3)cc2)c1`: 14.1 µM (active).
Take `Cc1ccc(/C=C/c2ccc(N(C)C)cc2)[n+](C)c1`: the Potency is 1.26 µM (active).
On the same count and under the same terms, then `OC1C2(Cc3ccccc3)CN3CCN(C2)CC1(Cc1ccccc1)C3` (stereo not given), with 2 µM (active); and `Cc1cccc(N/N=C(\C(N)=O)C2=NC(C)(C)Cc3ccccc32)c1`, with 4.47 µM (active).
Still for that read-out and setting: the same measure for `CCc1ccc(N/C(SCc2cccc(F)c2)=C(/C#N)C(=O)NCc2ccco2)cc1`: 10 µM (active); for `COc1ccccc1CCNC(=O)CCn1nc(C)c2c(C)n(-c3ccccc3)nc2c1=O`: 14.1 µM (active); for `COc1cc(-c2ccc(Nc3ccccc3C(=O)O)c(OC)c2)ccc1Nc1ccccc1C(=O)O`: 12.6 µM (active).
The same measure, in the same setting: the same measure for `CC(C)CC1c2[nH]c3ccccc3c2CCN1CCCn1cccn1` (stereo not given): 12.6 µM (active).
As for `COc1cccc(NC(=O)C2CCN(S(=O)(=O)c3ccc4[nH]c(=O)oc4c3)CC2)c1`, the “activity change, negative = inhibition” value was -27.8%.
On to `CC(C)C[C@@H](CN=[N+]=[N-])N1CCN(C)CCC1=O`, for which the “activity change, negative = inhibition” value is -2.87%.
On the same count and under the same terms, then `COc1ccccc1OCC(=O)Nc1cc(Cl)ccc1Oc1ccccc1`, with -11.9%.
`CCc1nn2c(=O)cc(COc3ccc(NC(=O)c4ccco4)cc3)nc2s1`: the “activity change, negative = inhibition” value was -43.4%.
On the same count and under the same terms, then `COc1cccc2cc(C(=O)NCc3ccc(Cl)cc3)c(=N)oc12`, with -13.6%; and `C#CCOCCOCCOCCNc1nc(N2CCN(C(=O)Cn3cc(CC(C)O)nn3)CC2)nc(N2CCN(C(=O)[C@H](C)n3cc(CCCN=C(N)N)nn3)CC2)n1` (stereo not given in full), with -25.6%.
Turning to `CCC(=O)c1ccc(N2CCN(C(=O)c3cc([N+](=O)[O-])ccc3N3CCN(C)CC3)CC2)c(F)c1`, the Potency was 10 µM (active).
As to `O=C(Cn1c(=O)sc2ccccc21)Nc1nc2c(s1)CCCC2`, the “activity change, negative = inhibition” value was 10%.
On to `COc1ccc(Cc2nc3ccc(C(=O)NCCc4ccccn4)cc3o2)cc1OC`, for which the Potency is 14.1 µM (active).
Still for that read-out and setting: the same measure for `Cc1[nH]c(=O)c(C(=O)/C=C/c2ccccc2)c2c1CCCC2`: 6.31 µM (active); for `CC(C)C[C@H](NC(=O)c1[nH]cnc1C(=O)N[C@@H](C)C(=O)OC(C)(C)C)C(=O)OC(C)(C)C`: 7.08 µM (active); for `O=C(COc1ccc(Br)cc1)Nc1cc(S(=O)(=O)N2CCCCC2)ccc1N1CCCCC1`: 5.62 µM (active).
As for `Cc1ccc(S(=O)(=O)C2(C(=O)N3CCCCCC3)CC2)cc1`, the “activity change, negative = inhibition” value is -19.3%.
Take `CN(C)c1ccc(S(=O)(=O)N2CCCCC2)cc1NC(=O)C1=NN(c2ccccc2)C(=O)CC1`: the Potency was 8.91 µM (active).
Turning to `CC(C)Oc1ccccc1-c1cc(C(=O)N/N=C/c2cccnc2)c2ccccc2n1`, the Potency is 11.2 µM (active).
As to `CCCCNC(=O)c1onc(CSc2ccc(Cl)cc2)c1C(=O)O`, the “activity change, negative = inhibition” value is -7.43%.
Take `CCOC(=O)NC(=O)COC(=O)c1ccc(O)cc1`: the “activity change, negative = inhibition” value is -10.4%.
For the molecule `CNC(=S)N(CCc1c(C)[nH]c2ccc(Cl)cc12)Cc1cccnc1`, the Potency is 14.1 µM (active).
For the molecule `Cn1c2ccccc2c(=O)c2ccc(C#Cc3ccc(N)cc3)cc21`, the Potency was 12.6 µM (active).
For the molecule `Cc1nn(-c2ccccc2)c(N2CCCC2)c1/C=N/NC(=S)Nc1ccccc1F`, the Potency is 12.6 µM (active).
For `C=CCNC(=O)c1oc2ccc(S(=O)(=O)N3CCCCC3)cc2c1C`, the Potency was 14.1 µM (active).
As to `Cc1c(OCC(=O)NCc2cccnc2)ccc2c3c(c(=O)oc12)CCC3`, the “activity change, negative = inhibition” value is -10.9%.
As for `CCOC(=O)C1=C(NC(=S)NC(=O)c2ccccc2)c2ccccc2CC1(C)CC` (stereo not given), the Potency is 11.2 µM (active).
On to `CSC1=NC(C)(C)C=C(/C=C/c2ccc(Cl)cc2Cl)N1`, for which the Potency is 1.78 µM (active).
Regarding `COc1ccc(C)cc1-n1c(SCC(=O)Nc2cc(C)on2)nc2sc(C)c(C)c2c1=O`, the Potency is 2.51 µM (active).
On the same count and under the same terms, the same measure for `CS(=O)(=O)c1ccc(-c2nnc(NC(=O)c3ccc(S(=O)(=O)N4CCCC4)cc3)o2)cc1`: 14.1 µM (active).
